Results as given in PubChem BioAssay (NCI).
The panel holds about 79,000 compounds, 15% with a hit somewhere; the sample as a whole holds those more often. A number with no mark means an inactive call. The source made the active and inactive calls. Cut-off read from the data, not from the text of the source: active = growth inhibition above about 70%; inactive = the rest.

Columns and labels:
[1] = NCI Yeast Anticancer Drug Screen. Data for the rad50 strain (AID 155);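 note: 0% = growth of vehicle-only cultures of the same strain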; conditions: S. cerevisiae rad50 strain growth inhibition, stronger effect = higher value
Method in brief: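 A DNA repair-deficient yeast mutant serves as the test organism; compound-induced growth inhibition is calculated against vehicle-treated cells.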

[2] = NCI Yeast Anticancer Drug Screen. Data for the mec2-1 strain (AID 157); conditions: S. cerevisiae mec2-1 strain, stronger effect = higher value
Method in brief: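 Compounds were applied to mec2-1 yeast cells. Their growth was then compared with that of vehicle-treated cultures to give growth inhibition.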

[3] = NCI Yeast Anticancer Drug Screen. Data for the sgs1 mgt1 strain (AID 161);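 note: 0% = growth of cultures given vehicle only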; conditions: S. cerevisiae sgs1 mgt1 strain, stronger effect = higher value
Method in brief: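 This yeast growth screen uses a strain with defined DNA-repair lesions; compound-treated growth is compared with vehicle-treated growth.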

[4] = NCI Yeast Anticancer Drug Screen. Data for the cln2 rad14 strain (AID 165);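 note: 0% = growth equal to vehicle treated cultures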; conditions: S. cerevisiae cln2 rad14 strain, stronger effect = higher value
Method in brief: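 Strain: cln2 rad14 yeast, altered in cell cycle control and DNA damage repair. Read-out: growth inhibition vs vehicle.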

[5] = NCI Yeast Anticancer Drug Screen. Data for the bub3 strain (AID 167); conditions: S. cerevisiae bub3 mutant strain, stronger effect = higher value
Method in brief: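 Inhibition values come from growth of compound-treated mutant yeast normalised to vehicle-treated controls.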

[6] = NCI Yeast Anticancer Drug Screen. Data for the mlh1 rad18 strain (AID 175); conditions: S. cerevisiae mlh1 rad18 strain growth inhibition, stronger effect = higher value
Method in brief: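 A repair-deficient yeast strain is exposed to test compound, and growth is scored relative to vehicle-treated controls.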

[7] = at 5.0 µM (retest, dose inferred, filed as 0.5)
[8] = at 50.0 µM (retest, dose inferred, filed as 5.0)

| Compound | growth inhibition [1, 7] | growth inhibition [1, 8] | growth inhibition ([1]; at 50.0 µM) | growth inhibition [2, 7] | growth inhibition [2, 8] | growth inhibition ([2]; at 50.0 µM) | growth inhibition [3, 7] | growth inhibition [3, 8] | growth inhibition ([3]; at 50.0 µM) | growth inhibition [4, 7] [%] | growth inhibition [4, 8] | growth inhibition ([4]; at 50.0 µM) | growth inhibition [5, 7] | growth inhibition [5, 8] | growth inhibition ([5]; at 50.0 µM) | growth inhibition [6, 7] | growth inhibition [6, 8] | growth inhibition ([6]; at 50.0 µM) |
| --- | --- | --- | --- | --- | --- | --- | --- | --- | --- | --- | --- | --- | --- | --- | --- | --- | --- | --- |
| C=C1C(=O)O[C@H]2[C@H](OC(C)=O)[C@@H](C)CCC/C(C)=C/CC[C@@]3(C)O[C@@H]3C[C@@H]12 | 14% | 99% (active) | 91.9% (active) | 17% | 99% (active) | 94.2% (active) | 20% | 98% (active) | 92.8% (active) | 3 | 95% (active) | 91.1% (active) | 3% | 98% (active) | 93% (active) | 22% | 99% (active) | 92.3% (active) |
| Cc1cc(/C=C/c2cccc[n+]2C)c(C)n1-c1ccccc1 | 4% | 85% (active) | 96% (active) | -1% | 93% (active) | 91.6% (active) | 1% | 90% (active) | 95.8% (active) | -4 | 85% (active) | 90.8% (active) | -8% | 85% (active) | 17.1% | 6% | 94% (active) | 93.7% (active) |
| CC(C(=O)O)c1cn(Cc2ccccc2)c2ccccc12 (configuration not stated) | -2% | 61% | 4.65% | 6% | 58% | 43.2% | -28% | 36% | 31.4% | 6 | 85% (active) | -8.85% | 21% | 80% (active) | -43.8% | 6% | 34% | 38.9% |
| O=C1C=CC(=O)c2c(O)c(N3CCC[C@H]3CO)c(Cl)c(O)c21 | 20% | 90% (active) | 61.2% | 14% | 90% (active) | 78.9% (active) | 19% | 95% (active) | 23.9% | 13 | 51% | 20% | 25% | 97% (active) | 34.5% | 31% | 90% (active) | 41.6% |
| COCCN1C(=O)C2c3[nH]c4ccccc4c3C3CCC(C(C)(C)C)CC3C2C1=O (configuration not stated) | -2% | 98% (active) | 93.8% (active) | -1% | 98% (active) | 96% (active) | -7% | 98% (active) | 88.7% (active) | -21 | 96% (active) | 95.6% (active) | -4% | 94% (active) | 94.2% (active) | 4% | 98% (active) | 94.5% (active) |
| O=[N+]([O-])c1ccc(NCc2ccccc2)c([N+](=O)[O-])c1 | -8% | 69% | 14.6% | -16% | 55% | 31.1% | 4% | 72% (active) | 60.6% | -10 | 62% | -166% | 19% | 86% (active) | 72.7% (active) | -2% | 80% (active) | 68% |
| CCC(=O)OCC(=O)c1ccc(-c2ccccc2)cc1 | -9% | -20% | -5.1% | -8% | 1% | -3.7% | -2% | 18% | 3% | 33 | -56% | -5.4% | 36% | 10% | 57.1% | -8% | 1% | -1.05% |
| Clc1ccc(-c2cc(-c3cc(-c4ccc(Cl)c(Cl)c4)n[nH]3)[nH]n2)cc1Cl | -2% | 68% | 91% (active) | 6% | 43% | 22.8% | 0% | 67% | 65% | 3 | 60% | 29.7% | -14% | 89% (active) | 22.8% | 19% | 89% (active) | 65% |
| CC(=O)O/C=C\COC(C)=O | 4% | 4% | 79.8% (active) | 2% | -2% | 47.8% | 3% | 2% | 42.5% | 3 | -2% | 33.5% | 6% | 1% | 86.3% (active) | 2% | 6% | 39.3% |
| CN1CCN(CCOC(=O)N2c3ccccc3Sc3ccccc32)CC1 | 1% | 1% | 9.45% | 2% | -2% | -13.2% | -1% | 2% | 45.5% | 0 | 1% | -13.9% | -2% | -4% | 15.6% | -4% | -3% | 4.4% |
| CSc1ccc2c(c1)S[S@@](=O)N2 | -5% | 55% | 35.9% | -11% | 61% | 1.45% | 9% | 34% | 56.6% | -16 | 33% | 18.3% | 5% | 96% (active) | 51.4% | -3% | 38% | 62.5% |
| C=CC(=O)NC(=O)Nc1ccc(Cl)cc1 | 18% | 97% (active) | 98% (active) | 32% | 98% (active) | 98.2% (active) | 27% | 99% (active) | 98.9% (active) | 10 | 98% (active) | 97.5% (active) | 23% | 97% (active) | 98.3% (active) | 25% | 99% (active) | 98.7% (active) |
| CC(=O)Nc1nnc(C)s1 | 0% | -3% | 4.25% | 0% | -3% | -11.8% | -2% | -5% | -4.4% | -3 | 6% | 13% | 1% | 1% | -19.3% | 1% | -3% | -18.8% |
| CCCCCCC(=O)OCc1ccc(-c2ccccc2)cc1 | 97% (active) | 99% (active) | 99% (active) | 98% (active) | 100% (active) | 99.4% (active) | 95% (active) | 100% (active) | 99.3% (active) | 26 | 94% (active) | 99% (active) | 70% (active) | 99% (active) | 99.2% (active) | 99% (active) | 99% (active) | 99.2% (active) |
| N#CC1Oc2ccccc2N1C(=O)c1ccccc1 (configuration not stated) | 2% | 12% | 33% | 0% | 7% | 54.1% | -3% | -4% | 36% | -6 | 0% | -0.55% | -8% | 48% | 77.3% (active) | 2% | 4% | 64.3% |
| COC1=CC(=O)c2c(O)c3c(c(O)c2C1=O)C[C@](C)(O)C[C@@H]3O | 27% | 93% (active) | 84.7% (active) | 14% | 94% (active) | 79.8% (active) | 12% | 91% (active) | 85.6% (active) | 0 | 29% | 47.7% | 36% | 93% (active) | 83.8% (active) | 33% | 96% (active) | 84.5% (active) |
| O=C(O)C(CS)Nc1c2ccccc2nc2ccccc12 (configuration not stated) | 17% | 88% (active) | 88.6% (active) | 10% | 64% | 39.5% | 11% | 76% (active) | 65% | 17 | 47% | 68.5% | -5% | 71% (active) | 37.5% | 16% | 81% (active) | 91.2% (active) |
| CCCCCN(CCCCC)CC(O)c1cc2ccccc2c2ccccc12 (configuration not stated) | -1% | 98% (active) | 99.3% (active) | 11% | 99% (active) | 99.4% (active) | 18% | 100% (active) | 99.4% (active) | -12 | 98% (active) | 99.2% (active) | -1% | 99% (active) | 99.3% (active) | 27% | 99% (active) | 99.2% (active) |
| FC(F)(F)C(C1=NC(C(F)(F)F)(C(F)(F)F)N=C(N2CCOCC2)O1)C(F)(F)F | 24% | 33% | 24.8% | 16% | 28% | 71.8% (active) | 20% | 48% | 30.4% | 26 | 45% | 60.4% | 36% | 80% (active) | 13.6% | 51% | 66% | 39.6% |
